The full list was thinned out, with hits kept by preference.
Tg IFNy HTS: T. gondii growth inhibition with IFN-gamma, primary screen, cell-based; Toxoplasma gondii growth in IFN-gamma-treated host cells; hits give low values; activity change, negative = inhibition, % (test concentration not listed); 69,000 tested, 3.8% active; in the data active = activity change below about -70%, passing the limit was not always enough;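 note: host cells are HeLa cells infected with Toxoplasma gondii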
Large screens that a line does not name were inactive; ! = repeats disagree.

CN(C)CC(=O)N1CCCCC1CCc1ccccn1 (stereo not given)	none
O=C(Nc1ccncc1)C12CC3CC(CC(C3)C1)C2	none
COCC(=O)Nc1cccc(-c2ccc3c(c2)OCO3)c1	none
CN(C)CCCN1c2ccccc2CCc2ccc(Cl)cc21	Tg IFNy HTS -70!
CC(C)N(C(=O)c1ccccc1-c1ccccc1C(=O)N(C(C)C)C(C)C)C(C)C	Tg IFNy HTS -87
CCCCCCCC(=O)O	none
Cc1ccc(Cl)cc1NC(=O)c1nnn(Cc2nc(-c3ccccc3C)oc2C)c1C	none
O=C(C1CCN(c2cncnc2N2CCOCC2)CC1)N1CCC(N2CCCCC2)CC1	none
Cc1oc(C2CCN(C(=O)Nc3ccc(F)cc3F)CC2)nc1C(=O)N1CCOCC1	none
Cc1cccc(CN2C[C@H]3COC[C@@]3(COCc3csc(C)n3)C2)n1	none
CCCCSC(=S)NC1CCS(=O)(=O)C1 (stereo not given)	none
Cc1oc(-c2ccc(NC(=O)c3cccc(N(C)C)c3)cc2)nc1Cn1cccn1	Tg IFNy HTS -86
CSc1nc(C)c(CC(=O)Nc2cnn(Cc3ccc(F)cc3)c2)c(=O)[nH]1	none
COC(=O)c1c(NCc2ccc(OC)c(OC)c2)c2cccc(Cl)c2[nH]c1=O	none
c1ccc(-c2nnc(-c3ccccn3)nc2-c2ccccc2)cc1	Tg IFNy HTS -103
O=C(CN1CCCC1Cn1cccn1)Nc1ccnn1C1CCCC1 (stereo not given)	none
Cc1ccc(CC(=O)Nc2ccc(-c3nc(Cn4cccn4)c(C)o3)cc2)cc1	none
Cc1nocc1C(=O)N1CCCC2(CC(CN3CCCC3)CO2)C1 (stereo not given)	none
Cc1ccccc1N1CCN(C(=O)Cc2c[nH]c(=O)[nH]c2=O)C(C)C1 (stereo not given)	none
Nc1ncnc(SCc2c(Cl)cccc2Cl)n1	Tg IFNy HTS -81
COc1ccc(-c2nc(C(=O)NC(C)CN3CCOCC3)cs2)cc1 (stereo not given)	none
C[C@H](CO)N1C[C@H](C)[C@H](CN(C)C(=O)Cc2cccnc2)Oc2cc(C#Cc3ccccc3F)ccc2S1(=O)=O	Tg IFNy HTS -89
COc1ccccc1NC(=O)CSc1nc2ccccc2n1CC(=O)N1CCOCC1	none
O=C(CCSc1ccc2c(c1)OCCO2)NCCN1CCCC(O)C1 (stereo not given)	none
COc1ccc(NC(=O)Nc2ccc(-c3nc(-c4ccccc4)co3)cc2)cc1Cl	none
C[C@H]1C[C@H]2CN(C(=O)c3ccc4c(c3)OCO4)C[C@H]2O1	none
O=C(NCc1noc(C2CCCO2)n1)c1cnn2c1CCCC2 (stereo not given)	none
COc1ccc(NC(=O)C2OC3OC(C)(C)OC3C3OC(C)(C)OC23)cc1 (stereo not given)	Tg IFNy HTS -94
O=C(c1cccc(Cl)c1)N1C[C@H]2CN(c3ncccn3)C[C@@H]2C1	none
CCc1ccc(NC(=O)C2CC(=O)N(CCc3c[nH]c4ccc(OC)cc34)C2)cc1 (stereo not given)	none
COc1ccc(CNC(=O)c2nnn(Cc3nc(-c4ccc(C)cc4)oc3C)c2C)c(OC)c1	Tg IFNy HTS -98.5
COc1ccc(S(=O)(=O)Nc2ccc3c(c2)C(=O)N([C@H](C)CO)C[C@@H](C)[C@@H](CN(C)Cc2ccc(C(F)(F)F)cc2)OCCCC[C@@H](C)O3)cc1	none
CN1C(=O)c2cc(NC(=O)c3ccc4c(c3)OCO4)ccc2OC[C@H]2O[C@@H](CC(=O)O)CC[C@@H]21	none
Cn1cnnc1Sc1cc(C#N)c(C#N)cc1Sc1nncn1C	none
Cn1c(CC2CCNCC2)nnc1SCCN1CCOCC1	none
CC(C)(C)c1ccc(-c2noc(CSc3ccccn3)n2)cc1	none
Fc1cccc(NC2COC3(CCN(Cc4ccsc4)C3)C2)c1 (stereo not given)	none
COc1ccc(-c2cc(C(=O)Nc3ccc(C)cc3-c3cc(C)[nH]n3)no2)cc1	Tg IFNy HTS -78
COC(=O)CC(=O)CCn1[nH]c(=O)ccc1=O	none
CCOCc1cncc2c1CCN(C(=O)c1ccc3[nH]ccc3c1)C2	none
Cc1oc(-c2cccc(Cl)c2)nc1CSc1nc2c(=O)[nH]cnc2n1-c1ccccc1	Tg IFNy HTS -84
Cc1ccc(OCCCN(C)C(=O)C2CCN(C)C2)cc1C (stereo not given)	none
C[C@@H]1CCCCO[C@@H](CN(C)C(=O)C2CCCCC2)[C@H](C)CN([C@H](C)CO)C(=O)c2cc(NS(=O)(=O)c3ccccc3)ccc2O1	none
COc1ccc(NC(=O)C2=NOC3(CCCN(S(=O)(=O)c4ccccc4F)C3)C2)cc1 (stereo not given)	none
COc1ccc(C(=O)N2CCOCC3(CN(Cc4ccoc4)CCO3)C2)cc1 (stereo not given)	none
CCc1ncc2c(n1)CN(C(=O)C1(c3ccc(F)cc3)CCOCC1)C2	none
OCCN1CCc2c(c(COc3cccnc3)nn2CC2CC2)C1	none
Cc1oc(-c2ccc(OC(C)C)cc2)nc1CSc1nc2c(=O)[nH]cnc2n1-c1ccccc1	none
COc1cc(N2CCc3ncnc(C)c3CC2)ncn1	none
Cc1ccc(S(=O)(=O)N(C)c2cncc(C(=O)N3CCN(Cc4ccccc4)CC3)c2)cc1	none
COc1ccc(S(=O)(=O)Nc2ccc3c(c2)C(=O)N([C@@H](C)CO)C[C@@H](C)[C@@H](CN(C)S(=O)(=O)c2ccc(Cl)cc2)OCCCC[C@H](C)O3)cc1	Tg IFNy HTS -128
CS(=O)(=O)N1CC(C(=O)Nc2nc(-c3ccccn3)cs2)Oc2ccccc21 (stereo not given)	Tg IFNy HTS -101
Cc1oc(-c2ccc(C(=O)NCc3cccs3)cc2)nc1CN1CCc2ccccc21	Tg IFNy HTS -94
Cc1ccccc1C1CCCN1C(=O)c1ccc(OCC(N)=O)cc1 (stereo not given)	none
CN(C)CCNC(=O)c1ccc2nnc(C3CCN(Cc4ccccc4)C3)n2c1 (stereo not given)	none
Cc1cccc(Nc2nc(C(=O)NCc3cccc(Cl)c3)nc3ccccc23)c1	Tg IFNy HTS -96
CC[C@@H]1OC[C@@H]2CN(C(=O)c3ccnnc3)CC[C@H]21	none
COCCCNC(=O)c1ccccc1C(=O)Nc1cc(C(F)(F)F)cc(C(F)(F)F)c1	none
COCCN1CCC2(CC1)CC(NCC1CC1)c1ccccc12 (stereo not given)	none
CC(C)c1nnc(NC(=O)COc2ccc3c(c2)OCO3)s1	Tg IFNy HTS -85
COC1CCN(S(=O)(=O)N2CCCCC2CCc2ccccc2)CC1 (stereo not given)	none
CCS(=O)(=O)N1C[C@@H]2CN(Cc3ccoc3)CCO[C@H]2C1	none
CCN(CCS(=O)(=O)c1ccc(C)cc1)C(=O)c1cn[nH]n1	none
Cc1nc(-c2cccc(-c3cccc4ccnn34)c2)no1	none
COCCC(=O)c1nc2c(o1)CN(CC1CC1)C2	none
COCCCNC(=O)N1CCC2(CC1)Nc1cc(OC)ccc1-n1cccc12	none
C=CCOCC1c2nnn(C)c2CCN1C(=O)c1cscn1 (stereo not given)	none
CCC1=NOC(Cn2cnc(-c3ccccc3)c2-c2ccc(F)cc2OC)C1 (stereo not given)	none
CCN1c2cc(C)ccc2-n2cccc2C12CCN(C(=O)Nc1cccc(Cl)c1)CC2	Tg IFNy HTS -82
CC(C)NC(=O)N1CC[C@H]2[C@@H]1c1cc(C#Cc3ccccc3)ccc1N(C)[C@H]2CO	none
COc1ccc2[nH]c3c(c2c1)CCN(C(=O)c1ccc(C)cc1)C31C(=O)Nc2ccccc21 (stereo not given)	Tg IFNy HTS -97
C=CCN1CCO[C@H]2CN(C(=O)COc3ccccc3)CC[C@@H]2C1	none
Clc1ccc2c(c1)N=C(N1CCNCC1)c1ccccc1N2	none
O=C(Nc1ccccc1)N(Cc1ccc(Cl)cc1)Cc1nc2ccccc2c(=O)[nH]1	none
Cc1nc(-c2ccc(F)cc2)sc1CCNC(=O)Cc1ccc(F)cc1	none
Cc1ccc(N(CC(=O)NCc2cccnc2)S(C)(=O)=O)cc1	none
